Compounds without any hit were thinned out: in the full panel of roughly 83,000, 20% have a hit.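 Values shown are percent growth following 48 h exposure of cells in 96-well plates to a single concentration of compound; below 10 was considered active.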 A number with no mark means an inactive call. Calls of active or inactive are those of the source.
What was measured:
Assay in all cases: NCI-60 one-dose screen, 48 h (100 = growth as untreated, 0 = no growth, -100 = all killed)
Conditions in all cases: 10 µM
K-562 leukemia = test system: K-562 leukemia
MALME-3M melanoma = test system: MALME-3M melanoma
MDA-MB-231 breast = test system: MDA-MB-231 breast
RXF 393 renal = test system: RXF 393 renal
SF-268 CNS = test system: SF-268 CNS
SF-295 CNS = test system: SF-295 CNS
SF-539 CNS = test system: SF-539 CNS
UACC-257 melanoma = test system: UACC-257 melanoma
M14 melanoma = test system: M14 melanoma
HCT-15 colon = test system: HCT-15 colon

Cc1ccc(NC(=O)Nc2nc3ccccc3s2)cc1NC(=O)Nc1nc2ccccc2s1
growth (K-562 leukemia): 83.8% | growth (MALME-3M melanoma): 90.6% | growth (MDA-MB-231 breast): 82.4% | growth (RXF 393 renal): 94.7% | growth (SF-268 CNS): 91.5% | growth (SF-295 CNS): 101% | growth (SF-539 CNS): 74.6% | growth (UACC-257 melanoma): 10.5% | growth (M14 melanoma): 90.3% | growth (HCT-15 colon): 72.9%

O=C(Nc1cccc(-n2cc(-c3ccncc3)c(-c3ccc(O)c(Cl)c3)n2)c1)Nc1cccc(C(F)(F)F)c1
growth (K-562 leukemia): 2.72% (active) | growth (MALME-3M melanoma): -24.1% (active) | growth (MDA-MB-231 breast): -22.1% (active) | growth (RXF 393 renal): -11.7% (active) | growth (SF-268 CNS): 9.04% (active) | growth (SF-295 CNS): -12.6% (active) | growth (SF-539 CNS): -8.84% (active) | growth (UACC-257 melanoma): -19% (active) | growth (M14 melanoma): -8.16% (active) | growth (HCT-15 colon): 14.9%

Clc1ccc(-c2cn(-c3ccccc3)c(-c3ccccc3)n2)c(Cl)c1
growth (K-562 leukemia): 24.8% | growth (MALME-3M melanoma): -43.3% (active) | growth (MDA-MB-231 breast): -11.7% (active) | growth (RXF 393 renal): 41.3% | growth (SF-268 CNS): -26.7% (active) | growth (SF-295 CNS): 19.5% | growth (SF-539 CNS): -22.2% (active) | growth (UACC-257 melanoma): 52.2% | growth (M14 melanoma): 16.7% | growth (HCT-15 colon): -71.4% (active)

O=C1/C(=C\c2ccc(Cl)cc2)CN(C(=S)Nc2ccccc2)C/C1=C\c1ccc(Cl)cc1
growth (K-562 leukemia): 2.61% (active) | growth (MALME-3M melanoma): -39.9% (active) | growth (MDA-MB-231 breast): -17.3% (active) | growth (RXF 393 renal): -88.6% (active) | growth (SF-268 CNS): -72.4% (active) | growth (SF-295 CNS): -53.3% (active) | growth (SF-539 CNS): -94.4% (active) | growth (UACC-257 melanoma): -55.4% (active) | growth (M14 melanoma): -65.3% (active) | growth (HCT-15 colon): -34.7% (active)

Cc1ccc(C(=O)N2C/C(=C/c3ccccc3)C(=O)/C(=C/c3ccccc3)C2)cc1
growth (K-562 leukemia): 5.67% (active) | growth (MALME-3M melanoma): 60.3% | growth (MDA-MB-231 breast): 53.4% | growth (RXF 393 renal): 31.3% | growth (SF-268 CNS): 66.4% | growth (SF-295 CNS): 56.1% | growth (SF-539 CNS): 87.2% | growth (UACC-257 melanoma): 80.1% | growth (M14 melanoma): 18.2% | growth (HCT-15 colon): 24.5%

CCOC(=O)N1C/C(=C/c2ccc(OC)cc2)C(=O)/C(=C/c2ccc(OC)cc2)C1
growth (K-562 leukemia): -2.17% (active) | growth (MALME-3M melanoma): 34.2% | growth (MDA-MB-231 breast): 30.6% | growth (RXF 393 renal): -44.4% (active) | growth (SF-268 CNS): 38.2% | growth (SF-295 CNS): 24.5% | growth (SF-539 CNS): 39.4% | growth (UACC-257 melanoma): 42.9% | growth (M14 melanoma): -40.8% (active) | growth (HCT-15 colon): 3.06% (active)

CCOC(=O)C(CSC(c1ccccc1)(c1ccccc1)c1ccccc1)NC(=O)C(CSC(c1ccccc1)(c1ccccc1)c1ccccc1)NC(c1ccccc1)(c1ccccc1)c1ccccc1 (centres undefined)
growth (K-562 leukemia): 112% | growth (MALME-3M melanoma): 108% | growth (MDA-MB-231 breast): 108% | growth (RXF 393 renal): 97.4% | growth (SF-268 CNS): 110% | growth (SF-295 CNS): 86.7% | growth (SF-539 CNS): 112% | growth (UACC-257 melanoma): 88.8% | growth (M14 melanoma): 111% | growth (HCT-15 colon): 100%

N#Cc1ncc(-c2ccc(C(F)(F)F)cc2)c(NCc2cc(C(F)(F)F)cc(C(F)(F)F)c2)n1
growth (K-562 leukemia): 16.1% | growth (MALME-3M melanoma): 10.1% | growth (MDA-MB-231 breast): 39.4% | growth (RXF 393 renal): 35.8% | growth (SF-268 CNS): 56.8% | growth (SF-295 CNS): 4.36% (active) | growth (SF-539 CNS): 66.4% | growth (UACC-257 melanoma): 28.7% | growth (M14 melanoma): 40% | growth (HCT-15 colon): 7.65% (active)

CCCCCCCC(C)NCCO (centres undefined)
growth (K-562 leukemia): 103% | growth (MALME-3M melanoma): 107% | growth (MDA-MB-231 breast): 123% | growth (RXF 393 renal): 105% | growth (SF-268 CNS): 106% | growth (SF-295 CNS): 90% | growth (SF-539 CNS): 105% | growth (UACC-257 melanoma): 90.8% | growth (M14 melanoma): 105% | growth (HCT-15 colon): 116%

CCOC(=O)c1ccc(NC(=O)Nc2ncc(Cl)cc2Cl)cc1
growth (K-562 leukemia): 79.4% | growth (MALME-3M melanoma): 111% | growth (MDA-MB-231 breast): 94% | growth (RXF 393 renal): 100% | growth (SF-268 CNS): 104% | growth (SF-295 CNS): 96.5% | growth (SF-539 CNS): 96.2% | growth (UACC-257 melanoma): 14.7% | growth (M14 melanoma): 94.7% | growth (HCT-15 colon): 102%

CC(=O)N1C/C(=C/c2ccc(Cl)cc2)C(=O)/C(=C/c2ccc(Cl)cc2)C1
growth (K-562 leukemia): 2.09% (active) | growth (MALME-3M melanoma): -56.4% (active) | growth (MDA-MB-231 breast): -23.6% (active) | growth (RXF 393 renal): -92.8% (active) | growth (SF-268 CNS): -26.8% (active) | growth (SF-295 CNS): -30.1% (active) | growth (SF-539 CNS): -39.4% (active) | growth (UACC-257 melanoma): -32.2% (active) | growth (M14 melanoma): -51.1% (active) | growth (HCT-15 colon): -5.84% (active)

COc1cc(Cl)cc(-c2nn(-c3cccc(NC(=O)Nc4ccc(Cl)c(C(F)(F)F)c4)c3)cc2-c2ccncc2)c1
growth (K-562 leukemia): 8.93% (active) | growth (MALME-3M melanoma): -19.8% (active) | growth (MDA-MB-231 breast): -30.8% (active) | growth (RXF 393 renal): -29.9% (active) | growth (SF-268 CNS): 22.9% | growth (SF-295 CNS): -7.48% (active) | growth (SF-539 CNS): -1.17% (active) | growth (UACC-257 melanoma): -25.9% (active) | growth (M14 melanoma): 3.99% (active) | growth (HCT-15 colon): 7.28% (active)

O=C(Nc1cccc(-n2cc(-c3ccncc3)c(-c3ccc(O)c(Cl)c3)n2)c1)Nc1ccc(Cl)c(Cl)c1
growth (K-562 leukemia): 5.72% (active) | growth (MALME-3M melanoma): -27% (active) | growth (MDA-MB-231 breast): -44.9% (active) | growth (RXF 393 renal): -26.2% (active) | growth (SF-268 CNS): 10.9% | growth (SF-295 CNS): -40.4% (active) | growth (SF-539 CNS): -19.8% (active) | growth (UACC-257 melanoma): -42.7% (active) | growth (M14 melanoma): -50.3% (active) | growth (HCT-15 colon): 14.1%

CNc1ncc(-c2ccc(C(F)(F)F)cc2)c(NC2CCCCCC2)n1
growth (K-562 leukemia): 76.2% | growth (MALME-3M melanoma): 61.3% | growth (MDA-MB-231 breast): 92.8% | growth (RXF 393 renal): 80.6% | growth (SF-268 CNS): 99.7% | growth (SF-295 CNS): 79.4% | growth (SF-539 CNS): 93.5% | growth (UACC-257 melanoma): 73.2% | growth (M14 melanoma): 93.9% | growth (HCT-15 colon): 81.5%

O=C(Nc1cccc(-n2cc(-c3ccncc3)c(-c3cc(O)cc(Cl)c3)n2)c1)c1ccc(N2CCOCC2)c(C(F)(F)F)c1
growth (K-562 leukemia): -15.5% (active) | growth (MALME-3M melanoma): -26.9% (active) | growth (MDA-MB-231 breast): -48% (active) | growth (RXF 393 renal): -45.6% (active) | growth (SF-268 CNS): 52.7% | growth (SF-295 CNS): -35.4% (active) | growth (SF-539 CNS): 2.4% (active) | growth (UACC-257 melanoma): 9.38% (active) | growth (M14 melanoma): -20.7% (active) | growth (HCT-15 colon): 6.25% (active)

C/C(N)=C(\C#N)C(=O)c1ccccc1
growth (K-562 leukemia): 109% | growth (MALME-3M melanoma): 90.5% | growth (MDA-MB-231 breast): 121% | growth (RXF 393 renal): 97.5% | growth (SF-268 CNS): 110% | growth (SF-295 CNS): 94.1% | growth (SF-539 CNS): 103% | growth (UACC-257 melanoma): 88% | growth (M14 melanoma): 110% | growth (HCT-15 colon): 98.2%

CCOC(=O)C(=Cc1ccc(Br)cc1)C(=O)OCC
growth (K-562 leukemia): 0.625% (active) | growth (MALME-3M melanoma): -49.5% (active) | growth (MDA-MB-231 breast): 4.72% (active) | growth (RXF 393 renal): -75% (active) | growth (SF-268 CNS): -6.93% (active) | growth (SF-295 CNS): 38.3% | growth (SF-539 CNS): 8.53% (active) | growth (UACC-257 melanoma): -37.8% (active) | growth (M14 melanoma): -22% (active) | growth (HCT-15 colon): -42.1% (active)

Cc1ccc(NC(=O)Nc2cccnc2)cc1NC(=O)Nc1cccnc1
growth (K-562 leukemia): 57.4% | growth (MALME-3M melanoma): 102% | growth (MDA-MB-231 breast): 92.8% | growth (RXF 393 renal): 82.7% | growth (SF-268 CNS): 96.8% | growth (SF-295 CNS): 77.9% | growth (SF-539 CNS): 87.5% | growth (UACC-257 melanoma): 10.9% | growth (M14 melanoma): 91.6% | growth (HCT-15 colon): 84%

COc1cc(Nc2ccnc(NCCCNc3ccnc4cc(Cl)ccc34)n2)cc(OC)c1
growth (K-562 leukemia): -51.1% (active) | growth (MALME-3M melanoma): -87.7% (active) | growth (MDA-MB-231 breast): -54.6% (active) | growth (RXF 393 renal): -83.3% (active) | growth (SF-268 CNS): -19.9% (active) | growth (SF-295 CNS): -75.9% (active) | growth (SF-539 CNS): -98.5% (active) | growth (M14 melanoma): -85.6% (active) | growth (HCT-15 colon): 0.0216% (active)

Cn1c([N+](=O)[O-])cnc1/C=C1\Oc2ccccc2C1=O
growth (K-562 leukemia): 3.53% (active) | growth (MALME-3M melanoma): -71.1% (active) | growth (MDA-MB-231 breast): -31.7% (active) | growth (RXF 393 renal): -68.9% (active) | growth (SF-268 CNS): -49% (active) | growth (SF-295 CNS): -1.94% (active) | growth (SF-539 CNS): -43.4% (active) | growth (UACC-257 melanoma): -57% (active) | growth (M14 melanoma): -43.3% (active) | growth (HCT-15 colon): 6.69% (active)

Source: PubChem BioAssay (NCI)
